Data on nine molecules can be found in PubChem BioAssay.

Test [1] in a line: optical density shifts of acrAB sulA E. coli – strain DRC41, OD650, 48 h, E. coli filamentation inducer project, primary screen (AID 1152).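 Also: E. coli MC1000 strain DRC41 lacking acrAB efflux pump and sulA.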 As to conditions: higher = more signal, called active from +8 up or from −8 down.
The nature of test [2]: probe aLefty1 binding on compound microarray – biochemical, small-molecule microarray, 635/667 nm fluorescence, primary screen (AID 1153).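 Also: score merges spot fluorescence with signal-to-noise ratio from the scanned slide images.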 The following applies: higher = more signal.
Test [3] is described as follows: plasmodial surface anion channel blockers, osmotic lysis – cell-based, P. falciparum Indochina, OD700, 1 h, primary screen (AID 1154). As to conditions: P. falciparum Indochina infected RBC osmotic lysis, higher = more signal, called active from +8 up or from −8 down.
A short description of test [4]: plasmodial surface anion channel blockers, osmotic lysis – cell-based, P. falciparum Indochina, OD700, 2 h, primary screen (AID 1155).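 Also: lysis reports solute entry through the parasite surface anion channel PSAC.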 The following applies: P. falciparum Indochina infected erythrocytes, higher = more signal, called active from +8 up or from −8 down.
Test [5] can be described thus: changes in parasitized red cell lysis, either direction – P. falciparum Indochina, OD700, 3 h, PSAC antagonist project, primary screen (AID 1156). As to conditions: P. falciparum-infected erythrocytes, osmotic lysis, higher = more signal, called active from +8 up or from −8 down.
Test [6] in a line: plasmodial surface anion channel blockers, osmotic lysis – cell-based, P. falciparum Indochina, OD700, 18 h, primary screen (AID 1157). The following applies: P. falciparum Indochina infected erythrocytes, osmotic lysis OD700, 18 h; higher = more signal, called active from +8 up or from −8 down.
A short description of test [7]: S6 kinase pathway phospho-S6 level changes – cell-based, A549, cytoblot, luminescence, serum-stimulated, primary screen (AID 1158).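 Also: serum-stimulated A549 lung adenocarcinoma cells; signal is phosphorylated S6 detected by cytoblot immunostaining with HRP secondary.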 The following applies: 5 h, higher = more signal.
The target of test [8] is NADPH oxidase 2 (Homo sapiens) (UniProt P04839). Description: compounds shifting NOX2 Amplex Red fluorescence – cell-based, HEK293-NOX2, PMA-stimulated, NOX inhibitor project, primary screen (AID 1159). Also: test concentration not given here. As to conditions: 45 min, higher = more signal, called active from +8 up or from −8 down.
Test [9] addresses NADPH oxidase 4 (Homo sapiens) (UniProt Q9NPH5). Description: compounds shifting NOX4 Amplex Red fluorescence – cell-based, HEK293-NOX4, tetracycline-induced, NOX inhibitor project, primary screen (AID 1160). As to conditions: HEK293-NOX4, Amplex Red H2O2 fluorescence, 45 min; higher = more signal, called active from +8 up or from −8 down.
In test [10] the target is NADPH oxidase 5 (Homo sapiens) (UniProt Q96PH1). Description: compounds shifting NOX5 Amplex Red fluorescence – cell-based, HEK293-NOX5, NOX inhibitor project, primary screen (AID 1161). The following applies: HEK293-NOX5, ionomycin, 45 min, higher = more signal.
The nature of test [11]: compound effects on lung adenocarcinoma cell viability – A549, calcein-AM fluorescence, 48 h, basal, profiling panel (AID 1162). Also: test concentration not given here. The following applies: higher = more signal.
Test [12] can be described thus: compound effects on differentiated 3T3-L1 adipocyte viability – cell-based, 3T3-L1 adipocytes, calcein-AM fluorescence, 48 h, basal, profiling panel (AID 1163). Also: test concentration not given here. The following applies: 3T3-L1 adipocytes viability, higher = more signal.
Test [13] in a line: compound effects on hepatocellular carcinoma cell viability – HepG2, calcein-AM fluorescence, 48 h, basal, profiling panel (AID 1164). Also: test concentration not given here. The following applies: higher = more signal.
Test [14] can be described thus: compound effects on multiple myeloma cell viability – MM1S, calcein-AM fluorescence, 48 h, basal, profiling panel (AID 1165). Also: test concentration not given here. As to conditions: higher = more signal.
Test [15] can be described thus: calcein-AM signal in unstimulated myeloma cells – cell-based, calcein-AM fluorescence, 48 h, PK04 Diversity Set, profiling panel (AID 1166).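 Also: cells grown under basal conditions without added stimulus; test concentration not given here.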 The following applies: RPMI8226 myeloma viability, higher = more signal.
Test [16] in a line: JC-1 mitochondrial signal, unstimulated HepG2 cells – cell-based, JC-1 fluorescence, 24 h, 100 nL compound, profiling panel (AID 1167). Also: test concentration not given here. As to conditions: HepG2 mitochondrial potential, higher = more signal.
A short description of test [17]: JC-1 mitochondrial signal, unstimulated adipocytes – cell-based, JC-1 fluorescence, 3T3-L1 adipocytes, 24 h, 100 nL compound, profiling panel (AID 1168). Also: test concentration not given here. As to conditions: JC-1 mitochondrial fluorescence, higher = more signal, called active from +8 up or from −8 down.
The nature of test [18]: JC-1 mitochondrial signal, unstimulated myeloma cells – cell-based, JC-1 fluorescence, RPMI8226, 24 h, 100 nL compound, profiling panel (AID 1169). Also: test concentration not given here. The following applies: JC-1 mitochondrial potential fluorescence, higher = more signal.
The nature of test [19]: JC-1 mitochondrial signal, unstimulated MM1S myeloma – cell-based, JC-1 fluorescence, 24 h, 100 nL compound, profiling panel (AID 1170). Also: test concentration not given here. As to conditions: MM1S mitochondrial potential, higher = more signal.
A short description of test [20]: resazurin metabolic signal in A549 cells – cell-based, resazurin fluorescence, 24 h, PK04 Diversity Set, profiling panel (AID 1171). Also: test concentration not given here. As to conditions: A549 viability, higher = more signal, called active from +8 up or from −8 down.

Calls of active or inactive are those of the source.

Chain of NADPH oxidase 5 (Homo sapiens) (Q96PH1 whole entry, looked up): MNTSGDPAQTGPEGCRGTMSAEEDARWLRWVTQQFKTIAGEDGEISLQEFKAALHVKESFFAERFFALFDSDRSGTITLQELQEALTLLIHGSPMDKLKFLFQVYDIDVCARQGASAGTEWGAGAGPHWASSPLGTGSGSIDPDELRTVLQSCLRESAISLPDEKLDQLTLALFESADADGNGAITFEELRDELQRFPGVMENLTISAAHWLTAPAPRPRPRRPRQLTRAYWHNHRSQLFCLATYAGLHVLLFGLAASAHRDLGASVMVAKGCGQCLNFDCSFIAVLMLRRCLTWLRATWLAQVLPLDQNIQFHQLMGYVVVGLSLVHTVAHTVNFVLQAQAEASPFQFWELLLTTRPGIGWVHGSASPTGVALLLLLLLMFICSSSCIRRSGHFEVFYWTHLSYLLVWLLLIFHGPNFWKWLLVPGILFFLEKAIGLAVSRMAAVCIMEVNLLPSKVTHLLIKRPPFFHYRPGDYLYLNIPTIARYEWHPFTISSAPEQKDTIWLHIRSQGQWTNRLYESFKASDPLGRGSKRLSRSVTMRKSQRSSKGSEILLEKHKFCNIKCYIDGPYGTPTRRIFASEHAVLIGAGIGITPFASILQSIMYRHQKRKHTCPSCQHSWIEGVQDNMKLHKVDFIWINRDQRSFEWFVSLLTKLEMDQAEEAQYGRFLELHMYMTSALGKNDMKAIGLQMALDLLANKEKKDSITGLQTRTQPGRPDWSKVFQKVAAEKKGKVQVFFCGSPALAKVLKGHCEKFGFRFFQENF
Chain of NADPH oxidase 4 (Homo sapiens) (Q9NPH5 whole entry, looked up): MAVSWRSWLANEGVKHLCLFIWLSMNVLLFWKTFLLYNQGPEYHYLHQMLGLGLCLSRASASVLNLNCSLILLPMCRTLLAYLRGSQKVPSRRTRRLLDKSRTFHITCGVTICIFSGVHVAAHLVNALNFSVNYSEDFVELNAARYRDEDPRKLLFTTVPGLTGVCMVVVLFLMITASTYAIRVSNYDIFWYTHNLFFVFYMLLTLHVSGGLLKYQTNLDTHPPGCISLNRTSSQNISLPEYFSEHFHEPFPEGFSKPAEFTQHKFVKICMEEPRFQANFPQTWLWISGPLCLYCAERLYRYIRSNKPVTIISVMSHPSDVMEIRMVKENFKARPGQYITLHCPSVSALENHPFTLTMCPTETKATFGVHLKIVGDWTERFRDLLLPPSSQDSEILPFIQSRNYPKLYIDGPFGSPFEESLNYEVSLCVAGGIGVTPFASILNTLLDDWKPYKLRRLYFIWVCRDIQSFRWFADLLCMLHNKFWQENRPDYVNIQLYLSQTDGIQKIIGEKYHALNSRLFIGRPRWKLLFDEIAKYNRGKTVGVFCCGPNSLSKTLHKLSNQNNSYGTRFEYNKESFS
Chain of NADPH oxidase 2 (Homo sapiens) (P04839 whole entry, looked up): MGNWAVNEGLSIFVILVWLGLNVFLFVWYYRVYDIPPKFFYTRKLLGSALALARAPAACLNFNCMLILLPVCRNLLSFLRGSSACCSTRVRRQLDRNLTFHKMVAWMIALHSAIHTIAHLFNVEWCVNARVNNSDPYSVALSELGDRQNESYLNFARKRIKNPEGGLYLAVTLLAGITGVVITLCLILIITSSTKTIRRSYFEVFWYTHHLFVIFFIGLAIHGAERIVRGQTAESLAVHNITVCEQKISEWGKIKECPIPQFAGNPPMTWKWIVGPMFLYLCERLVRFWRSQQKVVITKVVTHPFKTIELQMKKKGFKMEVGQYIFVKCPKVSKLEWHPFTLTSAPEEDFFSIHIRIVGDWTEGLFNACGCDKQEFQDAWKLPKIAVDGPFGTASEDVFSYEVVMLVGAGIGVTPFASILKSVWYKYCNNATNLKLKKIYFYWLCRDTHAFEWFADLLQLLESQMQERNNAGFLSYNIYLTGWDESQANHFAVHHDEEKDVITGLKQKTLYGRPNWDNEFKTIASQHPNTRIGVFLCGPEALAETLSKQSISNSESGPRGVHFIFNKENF

As to `CN1C2C=C(CCCO)C(C3C(=O)N(C(N)=O)C(=O)C32)C1c1cccs1` (stereo not given), the z-score in test [1] was -0.214 (inactive); in test [3], 1.12 (inactive); in [4], 0.273 (inactive); in test [5], 0.13 (inactive); in test [6], 0.431 (inactive); in [7], -0.633. Further, the z-score was 0.824 (inactive) in test [8]; -0.845 (inactive) in test [9]; 0.259 in [10]; -0.452 in test [11]; -0.086 in test [12]; -0.099 in test [13]. Besides, the z-score in test [14] is -0.542; in test [15], 0.204; in test [16], -0.742; in test [17] it was -1 (inactive); in test [18] it was 1.17; in test [19] it was -0.0274. In addition, in [20], the z-score was -0.268 (inactive). Also, the composite z-score in [2] was -0.101.

For `CC(C)CNC(=O)[C@@H]1c2ccccc2C(=O)N(Cc2cc(F)cc(C(F)(F)F)c2)[C@H]1c1ccc(CO)cc1`, the z-score in test [1] was 2.9 (inactive); in test [3], 2.62 (inactive); in test [4], 0.649 (inactive); in test [5] it was 1.27 (inactive); in test [6], -0.111 (inactive); in test [7], 0.207. Besides, the z-score is -0.453 (inactive) in [8]; 0.967 (inactive) in test [9]; 0.52 in [10]; 2.21 in test [11]; -0.979 in [12]; 1.37 in [13]. Moreover, the z-score is -0.215 in test [14]; 0.857 in test [15]; 2.31 in [16]; 0.299 (inactive) in [17]; -0.137 in test [18]; 0.205 in test [19]. Also, the z-score in test [20] was 0.317 (inactive). For the same molecule, the composite z-score in [2] was determined as 0.0571.

For the molecule `CCOC(=O)C[C@H]1[C@H](OC(=O)c2ccc(-c3ccccc3)cc2)[C@@H](NC(=O)c2ccc3ccccc3c2)c2cc(OCCCO)ccc2N1C(=O)c1ccc2ccccc2n1`, the z-score in test [1] is -0.572 (inactive); in [3] it was 4.55 (inactive); in test [4] it was 0.568 (inactive); in test [5] it was -0.559 (inactive); in [6], 0.159 (inactive); in test [7] it was 0.762. Moreover, the z-score is -1.35 (inactive) in [8]; 0.928 (inactive) in test [9]; 0.0885 in test [10]; 0.245 in test [11]; 0.543 in [12]; -0.573 in test [13]. The z-score was 0.477 in test [14]; -1.06 in [15]; 1.33 in test [16]; 1.26 (inactive) in test [17]; 0.729 in [18]; 0.164 in test [19]. The z-score in [20] is 0.094 (inactive). Also, the composite z-score in [2] came out at 0.302.

For the molecule `C=CCOC(=O)[C@@H]1[C@H]2C(=O)O[C@H](c3ccccc3)[C@H](c3ccccc3)N2[C@H](c2ccc(OCCOC(=O)[C@H]3C[C@H]4C(=O)N[C@@H](CCCCN(C)C)C(=O)N4[C@H]3c3cccc(OCCO)c3)cc2)[C@@]12C(=O)Nc1ccc(I)cc12`, the z-score in [1] was -0.142 (inactive); in test [3], 1.19 (inactive); in test [4], 1.16 (inactive); in test [5] it was -1.08 (inactive); in test [6], 0.865 (inactive); in test [7], -0.714. The z-score in test [8] was 1.53 (inactive); in test [9] it was 1.18 (inactive); in test [10], 1.29; in test [11] it was 0.0169; in test [12] it was -0.859; in test [13], -0.102. The z-score in [14] was -0.671; in [15] it was -0.654; in test [16], -0.89; in [17], 1.12 (inactive); in test [18] it was -0.374; in test [19] it was -1.19. Besides, the z-score in test [20] was -0.299 (inactive). This molecule showed a composite z-score in [2] of 0.0665.

Consider `CCCCN1CC=CC23O[C@@H]4C=CCOC(=O)[C@@H]4[C@H]2C(=O)N(CCCO)[C@@H]3C1=O` (stereo not given in full), for which the z-score in test [1] was 0.915 (inactive); in test [3], -0.062 (inactive); in [4] it was -0.921 (inactive); in test [5] it was 0.836 (inactive); in test [6], -1.43 (inactive); in [7], 0.385. The z-score in test [8] was 0.05 (inactive); in test [9], -0.101 (inactive); in [10] it was -0.234; in test [11], -0.117; in test [12], 1.11; in [13], -0.49. Also, the z-score in test [14] is 0.799; in test [15] it was -0.304; in test [16] it was -1.11; in test [17], 0.111 (inactive); in test [18], -0.702; in test [19], 0.797. Also, the z-score in test [20] is -1.28 (inactive). In test [2], the composite z-score was -0.0075.

On to `Cc1ccc(S[C@]2(C(=O)O)CC(=O)N(Cc3ccccc3Cl)[C@@H]2c2ccc(CO)cc2)cc1`, for which the z-score was 0.33 (inactive) in [1]; 2.67 (inactive) in test [3]; -0.185 (inactive) in [4]; 0.825 (inactive) in [5]; 0.55 (inactive) in test [6]; 0.227 in [7]. Moreover, the z-score in [8] is 0.646 (inactive); in test [9], -1.5 (inactive); in test [10], 0.432; in test [11], 0.322; in [12] it was 0.152; in [13], -0.0394. Also, the z-score in test [14] was -0.217; in test [15] it was -1.44; in test [16] it was -0.0706; in [17], -0.672 (inactive); in [18] it was -0.509; in test [19], 1.37. Further, the z-score in test [20] was -0.462 (inactive). The molecule further came in with a composite z-score in test [2] of -0.112.

Regarding `COc1ccc([Si](C)(C)[C@H]2[C@H](CCO)O[C@@]3(C(=O)N(Cc4cccc(N5CCCCC5=O)c4)c4ccccc43)[C@@H]2C)cc1`, the z-score is -0.205 (inactive) in test [1]; 5.16 (inactive) in test [3]; 1.94 (inactive) in [4]; 0.558 (inactive) in [5]; 1.38 (inactive) in test [6]; 0.781 in test [7]. Moreover, the z-score in [8] is -5.46 (inactive); in test [9], -1.46 (inactive); in test [10], 0.189; in [11], -1.38; in [12], -0.865; in [13] it was -4.36. For the same molecule, the z-score was -2.73 in [14]; -4.35 in test [15]; -1.59 in test [16]; 0.0395 (inactive) in test [17]; -1.1 in [18]; -2.09 in test [19]. The z-score in [20] is -2.95 (inactive). In test [2], this molecule yielded a composite z-score of 0.102.

`CCCCN1CC=CC23O[C@@H]4/C=C\CCC(C)OC(=O)C4[C@H]2C(=O)N(CCCCCCO)[C@@H]3C1=O` (stereo not given in full): the z-score in test [1] is 0.622 (inactive); in test [3], 0.548 (inactive); in [4], 0.31 (inactive); in [5], 0.573 (inactive); in test [6] it was 0.454 (inactive); in test [7], 1.81. Moreover, the z-score in test [8] is 1.2 (inactive); in test [9], 0.112 (inactive); in test [10], 2.3; in test [11], -0.0164; in test [12], 0.736; in test [13], 1.11. For the same molecule, the z-score in test [14] was 1.79; in [15], -0.273; in test [16], 0.375; in test [17], 0.145 (inactive); in test [18], 0.336; in [19], -0.563. In addition, in test [20], the z-score is 0.254 (inactive). This molecule also yielded a composite z-score in test [2] of -0.145.

With `O=C1OC[C@@H](c2ccccc2)N2CC(/C=C/c3ccccc3)=CC12` (stereo not given in full), the z-score is -0.107 (inactive) in test [1]; 18.1 (active) in test [3]; 3.85 (inactive) in test [4]; 2.22 (inactive) in test [5]; 1.55 (inactive) in test [6]; -0.126 in [7]. The z-score in [8] was 0.724 (inactive); in test [9], -0.598 (inactive); in [10], 0.967; in test [11] it was -0.488; in test [12], -0.125; in test [13], -0.255. Besides, the z-score in [14] was -0.0482; in [15], -0.267; in test [16], -0.251; in test [17], 0.291 (inactive); in [18], -0.306; in test [19], 0.00388. The z-score in [20] was 1.05 (inactive). For the same molecule, the composite z-score in test [2] is -0.469.
